# Experimental data as given in PubChem BioAssay.
# Active and inactive are the calls of the source. Unless noted, no rule for the calls is given here.
# How the values were obtained:
# [1] = kinase inhibitors against Plasmodium liver-stage infection, cell-based, known kinase inhibitor set, luminescence, hepatoma host viability (AID 624392); conditions: Plasmodium liver stage in hepatoma cells, luciferase luminescence, concentration not given here; liver cell % of control: measured here: host liver cell viability; parasite % of control: stronger effect = lower value;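 also: infected cells incubated roughly two days before readout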
# [2] = modulators of glucocorticoid suppression of NF-kB, cell-based, luciferase, IL-1B stimulus, dexamethasone (AID 624486); conditions: NF-kB luciferase reporter, IL-1B + dexamethasone, luminescence; percent of negative control (+Dex): actives lie on both sides, concentration not given here; z-score: measured here: IL-1B alone, no Dex;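 as to percent of negative control (+Dex): 100% = mean signal of vehicle control wells on the plate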
# [3] = kinase inhibitors altering Pseudomonas killing of worms, whole organism (AID 651566);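 also: tested at 14 µM; sign flipped so higher z means a lower ratio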; conditions: C. elegans killed by P. aeruginosa, survival ratio
# [4] = activators of macrophage pro-inflammatory response, cell-based, murine, luminescence (AID 652131); conditions: murine macrophage pro-inflammatory reporter, stronger effect = higher value
# [5] = target: Cellular tumor antigen p53 (Homo sapiens) (UniProt P04637); experiment: kinase inhibitors altering GFP-p53 stability in HPV16-positive cells, imaging, known kinase inhibitor set, EGFP/DsRed ratio (AID 1053116); conditions: stronger effect = higher value; EGFP object count: measured here: GFP-p53 positive objects count;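 also: cells exposed to compounds for 24 h at 37 °C before reading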
# [6] = IRF3 reporter activation in THP-1 macrophages, cell-based, PMA-stimulated THP-1, luminescence (AID 1053176); conditions: PMA-differentiated THP-1, IRF3 reporter luminescence; stronger effect = higher value
# [7] = survival rescue of mitochondrial mutant cells in low glucose, primary screen, MELAS cybrids, Rieske KO mouse fibroblasts, CellTiter-Glo (AID 1508586;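 active = mean z-score across replicates of 1.96 or higher in either the MELAS or the Rieske mutant cell line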;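 also: z relative to plate mean and SD of compound and empty wells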)
# [8] = MELAS cybrid survival, CellTiter-Glo 48 h, stronger effect = higher value
# [9] = Rieske KO mouse fibroblast survival, CellTiter-Glo 72 h
# Cellular tumor antigen p53 (Homo sapiens), sequence (P04637 whole entry, looked up): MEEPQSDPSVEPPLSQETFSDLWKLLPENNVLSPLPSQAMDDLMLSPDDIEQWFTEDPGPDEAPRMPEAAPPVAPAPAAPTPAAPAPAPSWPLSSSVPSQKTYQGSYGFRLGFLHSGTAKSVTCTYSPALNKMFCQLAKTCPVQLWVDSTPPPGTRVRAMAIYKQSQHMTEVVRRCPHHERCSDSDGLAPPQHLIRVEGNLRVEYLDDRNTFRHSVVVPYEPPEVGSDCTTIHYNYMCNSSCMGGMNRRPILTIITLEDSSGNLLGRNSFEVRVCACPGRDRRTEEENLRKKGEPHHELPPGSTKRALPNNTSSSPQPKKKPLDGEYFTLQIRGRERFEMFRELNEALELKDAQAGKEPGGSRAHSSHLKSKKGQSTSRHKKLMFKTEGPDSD
SMILES,liver cell % of control [1] [%],parasite % of control [1],percent of negative control (+Dex) [2],z-score [2],z-score [3],z-score [4],EGFP object count [5],EGFP/DsRed ratio [5],fraction signal [6],"z-score [7, 8]","z-score [7, 9]"
NC(=O)c1ccc2c(-c3ccnc(NCCCO)n3)c(-c3ccc(F)cc3)nn2c1,85.3,58.4% (inactive),106% (inactive),0.705,-0.18 (inactive),0.119 (inactive),4,0.0827 (inactive),0.003 (inactive),-0.11 (inactive),-0.24
CCS(=O)(=O)c1ccc(OC)c(Nc2ncc(-c3cccc(OC)c3)o2)c1,161,16.6% (inactive),78.5% (inactive),-0.275,0.285 (inactive),-0.544 (inactive),4.5,0.129 (inactive),0.002 (inactive),1.48 (inactive),-0.42
COc1cccc(COc2cc(-n3cnc4ccccc43)sc2C(N)=O)c1,95,99.6% (inactive),87% (inactive),-0.845,1.31 (inactive),-0.593 (inactive),4,0.0452 (inactive),-0.006 (inactive),-0.15 (inactive),0.0931
COc1cc(Nc2ncc3c(C)nc(-c4cccc(C(F)(F)F)c4)n3n2)cc(OC)c1OC,91.6,120% (inactive),59.5% (inactive),-3.31,0.325 (inactive),-0.389 (inactive),11,0.172 (inactive),0.005 (inactive),1.04 (inactive),0.168
FC(F)(F)c1cccc(-c2nn3ncccc3c2-c2ccnc(Nc3ccc4c(c3)OCCO4)n2)c1,147,22.4% (inactive),90.5% (inactive),0.13,-0.325 (inactive),-0.458 (inactive),5.5,0.171 (inactive),0.007 (inactive),-0.0141 (inactive),-0.445
Nc1nc(-c2ccc(F)cc2)c(-c2ccc3ncccc3n2)s1,158,131% (inactive),85.5% (inactive),0.965,-0.035 (inactive),-0.162 (inactive),6,0.152 (inactive),-0.002 (inactive),0.38 (inactive),0.128
Cc1cc(Cl)cc2c(N=Nc3ccc(S(N)(=O)=O)cc3)c(O)[nH]c12,94.4,139% (inactive),100% (inactive),0.945,-0.145 (inactive),-0.3 (inactive),2.5,0.092 (inactive),-0.0045 (inactive),0.0201 (inactive),-0.605
CS(=O)(=O)CCNCc1ccc(-c2ccc3ncnc(Nc4ccc(OCc5ccccc5)cc4)c3c2)o1,63.9,59.1% (inactive),74.5% (inactive),-1.54,0.41 (inactive),-0.003 (inactive),6.5,0.116 (inactive),0.006 (inactive),0.5 (inactive),-0.312
CCn1c(-c2nonc2N)nc2c(C#CC(C)(C)O)nc(OCCNC)cc21,78.2,239% (inactive),83.5% (inactive),-0.295,1.3 (inactive),-0.135 (inactive),10.5,0.224 (inactive),-0.006 (inactive),-0.95 (inactive),-0.363
Cc1c2ccc(N(C)c3ccnc(Nc4cccc(S(N)(=O)=O)c4)n3)cc2nn1C,94.3,100% (inactive),94% (inactive),0.455,1 (inactive),-0.277 (inactive),3.5,0.0613 (inactive),0.0015 (inactive),-1.32 (inactive),-0.151
Cc1ccc(C(=O)NC2CCCCC2)cc1-c1ccc(C(=O)NCC2CC2)cc1,103,134% (inactive),88.5% (inactive),0.05,1.71 (inactive),0.167 (inactive),5.5,0.116 (inactive),-0.007 (inactive),-0.861 (inactive),0.203
COC(=O)Nc1nc2ccc(Oc3ccc(NC(=O)Nc4cccc(Cl)c4)cc3)cc2[nH]1,81.3,298% (inactive),122% (inactive),1.3,1.51 (inactive),0.651 (inactive),79.5,1.2 (inactive),-0.0045 (inactive),-0.179 (inactive),-0.521
